Data on 68 molecules can be found in ChEMBL document CHEMBL3988442, “University of Dundee, Small-Polar-MMV Screening Library” (2021).

In all, about 48,000 compounds went through this assay and about 13,000 (27%) showed an effect of 50% or more. The list shows a part of the results.

The experiment relates to Wolbachia pipientis. Put plainly: Anti-Wolbachia Cell-Based Screen. The experiment is classed as functional. Conditions: 5 µM. Details: scale not given: in the data most compounds retested in dose-response had high values.
For `CC(C)NC(=O)[C@@H]1CC[C@@H]2[C@@H](CCN2Cc2ccc3ccccc3n2)O1.O=C(O)C(F)(F)F`, the “Percent Effect” value is recorded as -12.2%.

For `Cn1c(CS(=O)(=O)c2ccc(Cl)cc2)cc(=O)n(C)c1=O`, the “Percent Effect” value is 2.461%. For `O=C1O[C@@H]2CN(Cc3cc4ccccc4s3)C[C@@H]2N1Cc1ccccn1`, the “Percent Effect” value is 7.899%. The same measure for `CNC(=O)N1CCc2cc(C(=O)N(C)C)c(NCC3CC3)nc2CC1.O=C(O)C(F)(F)F`: 7.418%; for `CC(=O)NCc1ccc(-c2ccccc2C(=O)O)cn1`: 125.9%. As for `COc1ccc2nc(C3CC3)cc(C(=O)NCCc3nnc[nH]3)c2c1`, the “Percent Effect” value is given as -12.63%. With `COCCS(=O)(=O)N1CCN(c2cccc(O)c2)CC1` the figure was 9.959%; with `CN1CCN(c2cc(NC(=O)Cn3ccc4ccccc43)ncn2)CC1`, -1.04%. With `O=C(NCCc1nncn1C1CC1)C1SCCc2ccccc21` (stereo not drawn) the figure was -2.915%. With `CC(C)CC(=O)N1CC[C@H]2N(C)CC[C@@]2(C(=O)Nc2cccnc2)CC1.O=C(O)C(F)(F)F.O=C(O)C(F)(F)F` the figure was 92.3%; with `O=C([C@H]1C[C@H]2[C@H](CCN2Cc2cccs2)O1)N1CCOCC1`, 91.43%. In the case of `CC(CNC(=O)Nc1cn[nH]c1)N1CCc2ccccc2C1` (stereo not drawn), the “Percent Effect” value is -5.86%. With `CNC(=O)c1ccc(CNC(=O)c2cc(C(C)C)n(C)n2)cc1` the figure was -0.9811%; with `COc1cccc(N2CCN(Cc3cccc(CCN)c3)CC2=O)c1`, 112.7%.

`CC(Oc1ccccc1C(F)(F)F)C(=O)NCC(=O)N1CCCC1` (stereo not drawn): the “Percent Effect” value is recorded as -9.214%. Take `CNC1CCN(C2CCN(c3ccc(-c4ccco4)cc3)CC2)CC1`: the “Percent Effect” value worked out at -8.193%. As for `O=C(CNCCn1cccn1)NCC1(c2ccccc2)CC1`, the “Percent Effect” value is listed as -4.744%. With `Cc1cc2c(=O)n(CC(=O)N3CCn4cccc4C3C(C)C)cnc2s1` (stereo not drawn), the “Percent Effect” value was found to be 139.9%. For the molecule `Cc1cccnc1C(=O)N1CCCCC1c1[nH]ncc1S(C)(=O)=O` (stereo not drawn), the “Percent Effect” value is listed as -7.963%. As for `CC(NC(=O)Nc1cccnc1N1CCOCC1)c1ccccn1` (stereo not drawn), the “Percent Effect” value stood at -6.169%. As to `CC(C)(CNC(=O)C1CCCN(C(N)=O)C1)c1cccc(Cl)c1` (stereo not drawn), the “Percent Effect” value is -3.245%. With `CC(=O)N1CCCN(C(=O)NCc2ccc(-c3ccn[nH]3)cc2)CC1` the figure was 101.6%. The same measure for `CN(CC(=O)N(C)C1CCCCC1)C1CCc2ccccc21` (stereo not drawn): -4.106%.

In the case of `Cc1cc(C)c2c(N3CCN(C(=O)N4CCOCC4)CC3)ncnc2n1`, the “Percent Effect” value was determined as 86.86%. The same measure for `CC(C)(O)CCc1cccc(C(=O)N[C@@H](CO)C(N)=O)c1`: 1.69%; for `Cc1cnn(CCC(=O)NCc2ccc(N(C)C)c(C)c2)c1`: 4.786%. For `Cn1ncc2c(NCC(=O)N3CCNCC3)nc(C(C)(C)C)nc21`, the “Percent Effect” value is -6.319%. With `CC(C)[C@H](NC(=O)NC1CCS(=O)(=O)C1)C(=O)NCc1ccccc1Cl` (stereo partly drawn) the figure was -0.7444%. With `CCOc1ncccc1C(=O)N1CCCC1Cn1cc(C)cn1` (stereo not drawn) the figure was 90.55%; with `N#CC1COCCN1S(=O)(=O)c1ccc(F)c(Br)c1` (stereo not drawn), -8.72%; with `CC(C)Sc1ncccc1C(=O)NCc1cccc(N(C)C)c1`, 97.33%. The same measure for `CN1CCC2(CC1)CC(NC(=O)c1csnn1)c1ccccc1O2.O=C(O)C(F)(F)F` (stereo not drawn): -8.669%; for `CC(C)Nc1nc2c(cc1C(=O)N(C)C)CCNCC2.O=C(O)C(F)(F)F.O=C(O)C(F)(F)F`: -6.085%. On to `CC(C)Oc1ncc(C(=O)N2CCC(CC(N)=O)CC2)cc1Cl`, for which the “Percent Effect” value is reported as -16.32%.

With `O=C(c1ccc(-n2cnnc2)cc1)N1CCC(Nc2cccnn2)CC1`, the “Percent Effect” value amounted to 87.89%. The same measure for `OCCCN1CCc2[nH]nc(C(c3ccccc3)c3ccccc3)c2C1`: -10.74%; for `CCC(NC(=O)CN(C)Cc1ccc(C)o1)c1ccc(C)cc1` (stereo not drawn): 3.05%. Consider `Cc1cccc(-c2noc(CN3CCOCC3C)n2)c1` (stereo not drawn), for which the “Percent Effect” value amounted to 119.9%.

For the molecule `CCC(C)N(Cc1ccsc1)C(=O)c1ccc2[nH]nnc2c1` (stereo not drawn), the “Percent Effect” value amounted to 109%. The same measure for `CCc1cnc2c(c1Nc1ccccc1OC)c(=O)n(C)c(=O)n2C`: 117.3%. In the case of `Cc1oc(-c2ccoc2)nc1CN1CCCCC1CCc1ccccc1` (stereo not drawn), the “Percent Effect” value is -13.12%. With `O=c1cc(Cn2ccnc2)nc2n1CCCN(CC1CCOCC1)C2` the figure was -2.581%.

As to `COc1ccc(F)cc1C(C)NC(=O)Nc1nnc(C)s1` (stereo not drawn), the “Percent Effect” value is -6.536%.

On to `CC(CN(C)C)Nc1nc(O)cc(Cc2ccccc2F)n1` (stereo not drawn), for which the “Percent Effect” value is given as 94.63%. For `Cc1cc(=O)n(C)cc1NC(=O)Cc1cccc(Cl)c1`, the “Percent Effect” value is on record as 5.962%. The same measure for `Cc1nc(C)c(C)c(N2C[C@@H](CN3CCCN(C)CC3)[C@@H](CO)C2)n1`: 1.463%; for `CCC(CC)(CNC(=O)OC(C)(C)C)NC(=O)C1CCOCC1`: 5.998%; for `COc1ccc2c(c1OC)Cc1c-2nc(N)c(C#N)c1C1CCOC1` (stereo not drawn): 97.76%. As for `CCOC(=O)C1(Cc2cccc(Cl)c2)CCCN(Cc2ncc[nH]2)C1` (stereo not drawn), the “Percent Effect” value is on record as -2.445%.

For the molecule `O=c1oc(-c2ccc(F)cc2)nn1CCc1ccncc1`, the “Percent Effect” value is on record as -21.89%.

Take `CN1CCC(c2nnc(CN3CCCC3)n2C2CC2)CC1`: the “Percent Effect” value was 3.888%. On to `CC(=O)NCC1CCN(c2ccnc3ccc(Br)cc23)CC1`, for which the “Percent Effect” value is 3.515%. With `Cc1nnc(CN(Cc2cccc(Br)c2)C2CC2)o1` the figure was -10%; with `c1ccc2c(c1)CN(c1ncnc3c1CCNC3)CCO2`, -28.26%; with `COC(=O)NCC(=O)NC(c1ccc(Cl)cc1)C(F)(F)F` (stereo not drawn), -6.665%. With `COC(=O)c1cccc2nc([C@H]3CCN(Cc4ccccc4F)C3)oc12`, the “Percent Effect” value was 4.5%. With `CC(C)c1nccn1C(C)C(=O)N1CCN(c2cnccn2)CC1` (stereo not drawn) the figure was 8.025%; with `CCN1CCN(S(=O)(=O)c2cc(C)c(Cl)cc2Cl)CC1`, 18.7%.

`Cn1nc(C2CCCC2)c(-c2ccc3c(c2)OCO3)c1N`: the “Percent Effect” value was -8.229%. With `CN(C)[C@@H]1CN(Cc2cccnc2)C[C@H]1c1cn(C)c2ccccc12.Cl` the figure was 79.34%; with `COc1ccc(S(=O)(=O)C(F)(F)F)cc1NC(=O)CSC`, 25.38%; with `O=C(O)C(F)(F)F.O=C(c1cocn1)N1C[C@@H]2CN(Cc3ccco3)CCO[C@@H]2C1`, -2.402%.

Consider `COCCN(Cc1ccncc1)C(=O)C1COc2c(cccc2OC)C1` (stereo not drawn), for which the “Percent Effect” value came to 4.804%. The same measure for `O=C(Nc1ccccc1C(=O)NCCCN1CCOCC1)c1ccco1`: 10.69%. With `Cc1ccc(C(=O)NCc2cccnc2N(C)C)s1` the figure was 92.24%; with `COc1ccc(NC(=O)Cn2nc(C)c(C)cc2=O)cc1OC`, -16.79%; with `Cc1cc(C(=O)NCCc2nc3c(s2)CCCC3)n(C)n1`, 113.4%. With `CCCN1CCCN(c2ccc(-n3ccc(C)n3)nn2)CC1` the figure was -2.54%.
